Assays:
Assay in all cases: log2 ratio of Biotin-Ahx-Ub-VS probe labelling (fragment/DMSO); higher = less target engagement (more negative = stronger competition), active = hit call of the paper (q ≤ 0.05, log2 ratio ≤ -1)
Conditions in all cases: compound concentration: 200 uM; treatment time: 3 h
USP34 = USP34 (UniProt Q70CQ2)
Outline: (§1)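 Values give the average log2 ratio of fragment to vehicle, assessed by unpaired t-test on global-median-normalised Spectronaut label-free quantities. Proteins needed ≥2 unique peptides. HEK293T lysate (495 µg per sample) was treated in triplicate with fragment at 200 µM or vehicle for 3 h and then with Biotin-Ahx-Ub-VS at 0.5 µM final for 1 h. Labelled DUBs were NeutrAvidin-enriched, digested and run by diaPASEF LC-MS/MS.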

USP36 = molecular target: T1, USP36 (UniProt Q9P275)
T1 sequence (whole entry): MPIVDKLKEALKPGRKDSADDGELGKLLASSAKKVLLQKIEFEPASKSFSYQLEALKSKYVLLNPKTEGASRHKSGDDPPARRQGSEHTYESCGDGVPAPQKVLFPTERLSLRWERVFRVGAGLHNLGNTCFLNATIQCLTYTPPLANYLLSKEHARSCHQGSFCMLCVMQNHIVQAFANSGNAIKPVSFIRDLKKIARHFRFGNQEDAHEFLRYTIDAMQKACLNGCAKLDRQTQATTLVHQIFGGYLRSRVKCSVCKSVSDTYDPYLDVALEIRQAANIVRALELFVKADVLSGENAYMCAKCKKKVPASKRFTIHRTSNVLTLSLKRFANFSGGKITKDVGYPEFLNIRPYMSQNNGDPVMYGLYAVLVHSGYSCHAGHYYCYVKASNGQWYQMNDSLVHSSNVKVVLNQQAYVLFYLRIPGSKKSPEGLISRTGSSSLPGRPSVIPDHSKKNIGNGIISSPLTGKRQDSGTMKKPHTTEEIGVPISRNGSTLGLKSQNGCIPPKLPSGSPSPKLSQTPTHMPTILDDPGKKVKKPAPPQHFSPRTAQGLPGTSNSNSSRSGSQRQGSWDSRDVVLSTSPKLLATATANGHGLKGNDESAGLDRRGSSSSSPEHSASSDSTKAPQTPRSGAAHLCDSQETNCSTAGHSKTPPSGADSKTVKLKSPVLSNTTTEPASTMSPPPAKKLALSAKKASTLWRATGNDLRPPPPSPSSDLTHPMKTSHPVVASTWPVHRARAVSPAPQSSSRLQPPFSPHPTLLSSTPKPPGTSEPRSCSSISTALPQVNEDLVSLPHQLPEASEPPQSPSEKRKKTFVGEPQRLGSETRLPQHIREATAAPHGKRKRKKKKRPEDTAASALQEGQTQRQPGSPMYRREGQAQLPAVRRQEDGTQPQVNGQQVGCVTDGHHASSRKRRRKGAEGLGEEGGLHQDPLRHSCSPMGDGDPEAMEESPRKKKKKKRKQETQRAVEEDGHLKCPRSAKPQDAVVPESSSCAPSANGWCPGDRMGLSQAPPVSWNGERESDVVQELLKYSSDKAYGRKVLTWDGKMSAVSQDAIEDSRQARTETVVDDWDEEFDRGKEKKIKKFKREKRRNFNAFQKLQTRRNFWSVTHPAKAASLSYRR
Outline: as §1

USP38 = molecular target: T2, USP38 (UniProt Q8NB14)
T2 sequence (whole entry): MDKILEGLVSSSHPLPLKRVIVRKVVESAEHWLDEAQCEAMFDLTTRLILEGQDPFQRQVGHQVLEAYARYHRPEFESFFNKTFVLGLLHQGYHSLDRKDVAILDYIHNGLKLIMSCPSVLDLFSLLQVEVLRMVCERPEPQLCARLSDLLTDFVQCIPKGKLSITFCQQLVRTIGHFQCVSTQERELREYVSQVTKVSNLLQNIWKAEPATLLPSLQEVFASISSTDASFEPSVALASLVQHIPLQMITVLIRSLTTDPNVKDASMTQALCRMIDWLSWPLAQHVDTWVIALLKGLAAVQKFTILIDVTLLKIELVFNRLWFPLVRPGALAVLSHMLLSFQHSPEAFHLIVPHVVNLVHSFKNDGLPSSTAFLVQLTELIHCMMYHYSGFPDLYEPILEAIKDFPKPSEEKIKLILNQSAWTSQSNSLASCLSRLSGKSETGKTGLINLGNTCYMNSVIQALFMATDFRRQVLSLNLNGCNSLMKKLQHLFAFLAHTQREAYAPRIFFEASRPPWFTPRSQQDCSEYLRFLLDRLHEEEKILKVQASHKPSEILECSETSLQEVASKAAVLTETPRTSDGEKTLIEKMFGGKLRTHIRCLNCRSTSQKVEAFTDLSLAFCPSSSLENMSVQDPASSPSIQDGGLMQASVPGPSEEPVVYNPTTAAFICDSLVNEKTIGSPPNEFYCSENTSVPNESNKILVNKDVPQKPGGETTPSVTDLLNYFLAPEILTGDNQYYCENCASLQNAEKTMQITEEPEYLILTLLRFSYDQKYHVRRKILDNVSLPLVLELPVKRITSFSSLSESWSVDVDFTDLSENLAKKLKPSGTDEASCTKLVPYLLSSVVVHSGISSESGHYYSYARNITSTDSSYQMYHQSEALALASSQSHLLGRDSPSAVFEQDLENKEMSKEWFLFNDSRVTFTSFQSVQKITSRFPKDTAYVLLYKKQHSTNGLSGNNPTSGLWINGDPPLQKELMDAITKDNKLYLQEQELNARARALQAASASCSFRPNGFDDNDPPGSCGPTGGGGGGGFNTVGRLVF
Outline: as §1

USP39 = molecular target: T3, USP39 (UniProt Q53GS9)
T3 sequence (whole entry): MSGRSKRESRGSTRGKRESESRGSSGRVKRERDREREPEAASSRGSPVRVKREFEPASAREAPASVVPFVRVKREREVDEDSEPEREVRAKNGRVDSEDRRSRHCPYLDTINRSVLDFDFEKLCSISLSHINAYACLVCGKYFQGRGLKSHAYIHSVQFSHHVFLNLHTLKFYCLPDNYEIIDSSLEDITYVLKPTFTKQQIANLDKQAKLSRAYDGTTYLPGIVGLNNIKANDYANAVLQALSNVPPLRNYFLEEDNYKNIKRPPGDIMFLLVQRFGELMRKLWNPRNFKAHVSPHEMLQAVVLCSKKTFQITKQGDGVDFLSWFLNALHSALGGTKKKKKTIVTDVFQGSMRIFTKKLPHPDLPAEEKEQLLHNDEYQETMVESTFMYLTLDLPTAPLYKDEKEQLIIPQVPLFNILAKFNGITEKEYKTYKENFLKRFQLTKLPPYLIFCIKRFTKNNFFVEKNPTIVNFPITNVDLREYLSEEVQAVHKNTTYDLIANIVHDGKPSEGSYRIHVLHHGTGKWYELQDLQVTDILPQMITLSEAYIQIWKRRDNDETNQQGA
Outline: as §1

USP4 = molecular target: T4, USP4 (UniProt Q13107)
T4 sequence (whole entry): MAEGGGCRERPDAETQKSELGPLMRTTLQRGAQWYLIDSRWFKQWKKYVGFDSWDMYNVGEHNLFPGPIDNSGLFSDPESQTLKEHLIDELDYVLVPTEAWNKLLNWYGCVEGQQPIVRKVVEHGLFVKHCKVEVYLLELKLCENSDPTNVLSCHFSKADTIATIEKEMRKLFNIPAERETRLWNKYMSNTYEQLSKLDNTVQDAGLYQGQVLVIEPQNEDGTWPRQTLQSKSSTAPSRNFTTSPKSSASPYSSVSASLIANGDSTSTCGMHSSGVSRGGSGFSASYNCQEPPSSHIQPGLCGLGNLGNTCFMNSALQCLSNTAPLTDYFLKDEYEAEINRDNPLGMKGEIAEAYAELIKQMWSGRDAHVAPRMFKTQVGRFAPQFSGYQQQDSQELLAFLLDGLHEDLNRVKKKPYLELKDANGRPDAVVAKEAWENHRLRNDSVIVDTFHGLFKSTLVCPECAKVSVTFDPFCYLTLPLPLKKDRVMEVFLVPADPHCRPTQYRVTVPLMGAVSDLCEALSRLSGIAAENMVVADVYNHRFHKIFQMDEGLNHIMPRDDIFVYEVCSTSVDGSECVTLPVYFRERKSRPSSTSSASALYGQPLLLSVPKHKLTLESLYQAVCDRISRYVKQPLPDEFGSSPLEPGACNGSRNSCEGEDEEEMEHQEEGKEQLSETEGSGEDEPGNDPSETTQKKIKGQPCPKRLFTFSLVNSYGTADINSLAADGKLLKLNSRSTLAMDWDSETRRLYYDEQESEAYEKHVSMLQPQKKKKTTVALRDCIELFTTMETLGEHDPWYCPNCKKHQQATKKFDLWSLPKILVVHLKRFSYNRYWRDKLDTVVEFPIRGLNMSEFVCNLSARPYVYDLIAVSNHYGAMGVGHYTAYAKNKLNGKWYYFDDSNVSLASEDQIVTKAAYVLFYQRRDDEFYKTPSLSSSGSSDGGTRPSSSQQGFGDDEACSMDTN
Outline: as §1

Measured: log2 ratio of Biotin-Ahx-Ub-VS probe labelling

Chain of USP34 (Q70CQ2 whole entry, the tested form may be a part): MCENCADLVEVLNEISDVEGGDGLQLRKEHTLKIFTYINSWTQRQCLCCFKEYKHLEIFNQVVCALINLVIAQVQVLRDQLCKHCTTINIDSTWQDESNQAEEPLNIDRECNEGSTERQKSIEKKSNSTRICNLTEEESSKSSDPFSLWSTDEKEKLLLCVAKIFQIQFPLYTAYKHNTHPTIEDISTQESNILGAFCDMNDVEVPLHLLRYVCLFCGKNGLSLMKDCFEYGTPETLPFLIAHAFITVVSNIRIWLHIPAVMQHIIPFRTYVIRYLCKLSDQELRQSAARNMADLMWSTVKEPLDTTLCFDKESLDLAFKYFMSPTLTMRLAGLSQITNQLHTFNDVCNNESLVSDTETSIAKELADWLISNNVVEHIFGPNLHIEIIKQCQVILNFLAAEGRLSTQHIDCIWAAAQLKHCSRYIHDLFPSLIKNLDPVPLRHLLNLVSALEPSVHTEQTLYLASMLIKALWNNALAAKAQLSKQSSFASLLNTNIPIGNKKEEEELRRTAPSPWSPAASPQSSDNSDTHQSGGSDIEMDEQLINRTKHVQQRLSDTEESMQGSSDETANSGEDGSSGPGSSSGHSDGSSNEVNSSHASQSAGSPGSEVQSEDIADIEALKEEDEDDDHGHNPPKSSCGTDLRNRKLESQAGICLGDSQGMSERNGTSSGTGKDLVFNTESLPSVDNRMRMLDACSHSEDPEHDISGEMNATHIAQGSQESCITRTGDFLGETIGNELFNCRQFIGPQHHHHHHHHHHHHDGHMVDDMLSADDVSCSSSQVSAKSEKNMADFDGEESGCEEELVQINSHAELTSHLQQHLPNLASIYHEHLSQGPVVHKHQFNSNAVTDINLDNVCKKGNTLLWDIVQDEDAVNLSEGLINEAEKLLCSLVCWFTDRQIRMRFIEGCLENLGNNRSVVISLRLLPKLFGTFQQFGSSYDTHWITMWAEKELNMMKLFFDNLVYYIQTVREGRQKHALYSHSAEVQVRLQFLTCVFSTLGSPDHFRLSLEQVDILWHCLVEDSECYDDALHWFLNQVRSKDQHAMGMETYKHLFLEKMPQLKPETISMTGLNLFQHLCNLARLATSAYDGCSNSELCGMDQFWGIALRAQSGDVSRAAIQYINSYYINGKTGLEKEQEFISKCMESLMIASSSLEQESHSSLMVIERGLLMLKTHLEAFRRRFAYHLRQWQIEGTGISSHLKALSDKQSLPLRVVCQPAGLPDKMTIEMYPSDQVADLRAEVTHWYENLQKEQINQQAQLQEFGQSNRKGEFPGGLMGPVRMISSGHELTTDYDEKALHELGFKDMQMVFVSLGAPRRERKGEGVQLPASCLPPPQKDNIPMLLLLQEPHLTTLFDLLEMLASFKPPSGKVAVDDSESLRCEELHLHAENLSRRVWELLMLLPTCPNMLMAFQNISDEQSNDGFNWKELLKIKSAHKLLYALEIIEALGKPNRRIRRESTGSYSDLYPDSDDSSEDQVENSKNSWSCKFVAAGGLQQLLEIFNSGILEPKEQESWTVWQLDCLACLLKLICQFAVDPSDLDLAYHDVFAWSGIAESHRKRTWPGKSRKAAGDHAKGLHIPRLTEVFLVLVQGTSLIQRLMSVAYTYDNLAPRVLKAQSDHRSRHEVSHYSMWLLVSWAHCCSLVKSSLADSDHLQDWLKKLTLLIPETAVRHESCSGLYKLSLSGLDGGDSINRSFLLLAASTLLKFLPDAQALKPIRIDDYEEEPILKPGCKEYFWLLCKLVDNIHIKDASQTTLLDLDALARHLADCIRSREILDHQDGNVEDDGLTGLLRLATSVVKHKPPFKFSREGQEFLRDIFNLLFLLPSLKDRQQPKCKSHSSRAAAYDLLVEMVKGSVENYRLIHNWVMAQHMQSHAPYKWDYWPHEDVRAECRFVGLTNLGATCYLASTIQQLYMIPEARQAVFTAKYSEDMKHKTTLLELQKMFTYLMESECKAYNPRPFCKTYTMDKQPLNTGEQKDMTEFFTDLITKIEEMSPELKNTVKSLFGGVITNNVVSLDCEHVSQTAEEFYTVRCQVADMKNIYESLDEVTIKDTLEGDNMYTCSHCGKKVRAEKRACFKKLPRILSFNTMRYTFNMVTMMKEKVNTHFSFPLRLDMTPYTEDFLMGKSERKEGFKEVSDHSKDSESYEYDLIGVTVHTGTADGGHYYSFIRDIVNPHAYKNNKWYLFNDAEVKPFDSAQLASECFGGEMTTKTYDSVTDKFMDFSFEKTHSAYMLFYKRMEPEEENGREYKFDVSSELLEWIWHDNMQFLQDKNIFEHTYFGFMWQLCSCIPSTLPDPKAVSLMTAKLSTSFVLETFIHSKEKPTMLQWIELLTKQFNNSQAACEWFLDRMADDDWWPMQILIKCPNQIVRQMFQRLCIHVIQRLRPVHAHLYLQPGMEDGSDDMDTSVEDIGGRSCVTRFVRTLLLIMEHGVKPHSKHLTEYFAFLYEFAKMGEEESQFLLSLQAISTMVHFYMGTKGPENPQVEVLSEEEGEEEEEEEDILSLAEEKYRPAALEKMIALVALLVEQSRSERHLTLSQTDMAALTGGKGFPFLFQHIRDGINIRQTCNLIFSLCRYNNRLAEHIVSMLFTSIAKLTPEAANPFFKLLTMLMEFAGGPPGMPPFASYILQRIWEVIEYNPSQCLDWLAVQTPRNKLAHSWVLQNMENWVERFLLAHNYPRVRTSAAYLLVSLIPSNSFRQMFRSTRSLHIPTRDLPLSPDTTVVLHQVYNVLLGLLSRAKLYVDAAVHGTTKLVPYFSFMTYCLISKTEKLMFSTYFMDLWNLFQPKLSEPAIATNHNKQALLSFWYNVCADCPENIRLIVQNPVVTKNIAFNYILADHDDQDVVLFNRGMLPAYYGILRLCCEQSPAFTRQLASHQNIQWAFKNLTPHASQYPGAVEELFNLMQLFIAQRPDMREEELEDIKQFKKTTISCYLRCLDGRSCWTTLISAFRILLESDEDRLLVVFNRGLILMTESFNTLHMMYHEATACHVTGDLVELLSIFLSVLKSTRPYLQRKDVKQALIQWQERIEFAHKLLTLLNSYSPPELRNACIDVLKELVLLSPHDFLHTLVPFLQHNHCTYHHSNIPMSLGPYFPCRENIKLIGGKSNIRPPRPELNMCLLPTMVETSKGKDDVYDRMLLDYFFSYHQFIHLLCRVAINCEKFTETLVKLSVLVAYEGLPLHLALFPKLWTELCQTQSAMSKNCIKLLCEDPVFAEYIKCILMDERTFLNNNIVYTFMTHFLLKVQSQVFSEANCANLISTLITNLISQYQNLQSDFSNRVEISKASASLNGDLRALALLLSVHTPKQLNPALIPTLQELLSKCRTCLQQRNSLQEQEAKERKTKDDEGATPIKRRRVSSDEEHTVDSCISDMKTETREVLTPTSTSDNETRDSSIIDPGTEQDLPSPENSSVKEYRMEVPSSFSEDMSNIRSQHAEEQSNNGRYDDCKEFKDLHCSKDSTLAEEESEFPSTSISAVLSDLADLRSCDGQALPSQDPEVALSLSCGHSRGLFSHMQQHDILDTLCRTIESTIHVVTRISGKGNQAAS

Cc1conc1C1CN(C(=O)CCl)C1
inactive: USP34 -0.684 | USP36 -0.258 | USP38 -0.799 | USP39 0.247 | USP4 -0.913

Source: the supplement of paper PMC11732987, “Enantioselective OTUD7B fragment discovery through chemoproteomics screening and high-throughput optimisation” (Communications Chemistry, 2025)
